# Test results reported in the supplement of paper PMC6555819.
# Test system: THRa:RXRa (NR concentration 90 nM, RXRa partner concentration 90 nM)
# Test: PBM binding z-score (relative to random genomic background probes); higher = stronger binding; sequences stand for … in GC…GCGATTGACAGCGTAGAATGAAGG
# Procedure, shortened: (§1)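 The probes on custom Agilent 4×180K protein-binding microarrays were double-stranded, with 34-nt variable regions bearing direct-repeat seeds, single-nucleotide variants, half-site ablations and random human genomic background sequences. Incubation lasted 1 h with ligand-free nuclear receptor dimers in PBS pH 7.4, 2% milk, 0.02% Triton X-100, 1 mM DTT, 0.2 mg/mL BSA and 0.4 mg/ml salmon testes DNA. Antibodies against each partner (one per run) detected bound dimers, and fluorescence scans were regression-normalized. Binding z-scores take the random background probes as reference.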
row,Sequence,PBM binding z-score
1,TAGCCTAGGTCATTCAGGGGCCTGTATAGAAAGC,3.54
2,TGTTGTAGATCAAGCAGGTTAAGAAAGCCTGAGT,0.0864
3,CCGACTGGGGCAAGGTTACCCTAACGCACAGCCA,1.47
4,TCGAGTAGGTTACCACTGGGGCATTCAGCTTTCT,0.242
5,TATACAGGGTCAAAGGCTAGAGTACGAATGTCGA,3.44
6,TCATATAGGTAAATGCTAGGTAAAAGTCCGATCT,0.9
7,GGTACGAGGGCAAGTTGATAGCAGAGTTTGATGG,1.39
8,TCATATAGGTAAATGCTAGGTGAAAGTGCGATCT,1.64
9,AATACAGGGTCATCGTAGACCAGAGTACGCACAG,3.67
10,TATCCAGGGTCAAAGGCCAGAGTACGAATGTCGA,3.75
11,CCTACTGGGCCATCAGATCATTGATATCAACGTT,-0.114
12,CGTCCAAGGTCAAGGTCCGTGAAAGAGACTCGAA,3.82
13,TCGAGTAGGTTACCGATGGGGCATTCAGCTTTCT,0.0793
14,TCATATAGGTAAAGGGTGAAAGTCGGTGTGGTAA,1.19
15,CAAACTTGGTCACCGGAAGGTCAAAGTCCGCATG,3.05
16,TCTATTAGTTGATTAGGGCAACTGAAACAGCGGA,0.533
17,CAAATTAGGTCAAGGTCAAAGTCGGTTTGTGCCA,4.42

# Test system: THRa homodimer (NR concentration 90 nM)
# Test: as above
# Procedure, shortened: as §1
row,Sequence,PBM binding z-score
1,CCTAGCAGGCCAGGGGCACTCAAGCATTTCGCTT,-1.01
2,ATCTCTAGGTAAGGTTCAGTGAAAGATCGATAGA,0.39
3,ATAGAAAGGTCGAGGTGAGTATAGAGAAAGGGAA,0.985
4,GCATATAGGTAATACAAGGGGAAAGTCCGATTGT,-0.473
5,CCTACTTGGTCAGGAGGTCACACACCGGATATGA,2.33
6,CGTCCAAGGTCCTAGGAGGTCAGTGAAGACAGAT,0.834
7,AATACAGGGTCATCGTCGGCCAGAGTACGCACAG,1.64
8,CAGCGTAGGTCAGGGCCAGTATAGGAGGAACGTT,-0.0112
9,CAAACTAGGTCACGATAGGTCAAAGTCGAATGAC,2.39
10,AGAACGAGGGCACGCTGAGTTCATAGCAGAGTAG,0.849
11,ATATGTAGGGTATCGGGTCATTCAGTTTGCGCAT,2.69
12,TCATATAGGTAAACGGTGAAAGTCGGTGTGGTAA,0.00294
13,TCGAGTAGGTTAGGGGCATACAGAATGGCGTCGA,0.135
14,TAGCCTAGGTCATTCAGGGGACAGTATAGAAAGC,1.54
15,TCAGACAGGTGAAGGTACCTCAGGTACGCAGTCG,0.205
16,CCTACTAGGCCATTCAGAGGTCATTGATCATATG,2.03
17,ATATGTAGGTTACATCCGGGTCGTTCAGGCTATG,1.24
18,TCTTGTAGATCAGAAGGTTAAGAAAGCTGGCCAA,-0.485
19,TGATATAGGTAAAGGTGAAAGTCGAACGATATGA,-0.161
20,ACTAGCAGGCCAAGGGTCACTCTAGATTAGTCCG,-0.0207

row,Sequence,PBM binding z-score
1,GGAACGAGGCCAAAGTTGATAGCATCTGTCGACG,-0.899
2,CGAACTAGGTCATTGACAGGAGAGTGAATAGTAA,0.629
3,TAGCCTAGGTCATTCAGGGGCCTGTATAGAAAGC,0.286
4,TGTTGTAGATCAAGCAGGTTAAGAAAGCCTGAGT,-0.545
5,CCGACTGGGGCAAGGTTACCCTAACGCACAGCCA,0.84
6,TCGAGTAGGTTACCACTGGGGCATTCAGCTTTCT,-0.96
7,TATACAGGGTCAAAGGCTAGAGTACGAATGTCGA,1.01
8,TCATATAGGTAAATGCTAGGTAAAAGTCCGATCT,0.258
9,GGTACGAGGGCAAGTTGATAGCAGAGTTTGATGG,0.219
10,TCATATAGGTAAATGCTAGGTGAAAGTGCGATCT,0.475
11,AATACAGGGTCATCGTAGACCAGAGTACGCACAG,1.24
12,TATCCAGGGTCAAAGGCCAGAGTACGAATGTCGA,1.3
13,CCTACTGGGCCATCAGATCATTGATATCAACGTT,-0.322
14,CGTCCAAGGTCAAGGTCCGTGAAAGAGACTCGAA,2.69
15,TCGAGTAGGTTACCGATGGGGCATTCAGCTTTCT,-0.771
16,TCATATAGGTAAAGGGTGAAAGTCGGTGTGGTAA,0.771
17,CAAACTTGGTCACCGGAAGGTCAAAGTCCGCATG,1.24
18,TCTATTAGTTGATTAGGGCAACTGAAACAGCGGA,0.295
19,CAAATTAGGTCAAGGTCAAAGTCGGTTTGTGCCA,4.59

# Test system: VDR homodimer (NR concentration 270 nM)
# Test: as above
# Procedure, shortened: as §1
row,Sequence,PBM binding z-score
1,CCTAGCAGGCCAGGGGCACTCAAGCATTTCGCTT,-0.769
2,ATCTCTAGGTAAGGTTCAGTGAAAGATCGATAGA,2.32
3,ATAGAAAGGTCGAGGTGAGTATAGAGAAAGGGAA,0.537
4,GCATATAGGTAATACAAGGGGAAAGTCCGATTGT,0.0263
5,CCTACTTGGTCAGGAGGTCACACACCGGATATGA,2.54
6,CGTCCAAGGTCCTAGGAGGTCAGTGAAGACAGAT,1.06
7,AATACAGGGTCATCGTCGGCCAGAGTACGCACAG,3.57
8,CAGCGTAGGTCAGGGCCAGTATAGGAGGAACGTT,-0.494
9,CAAACTAGGTCACGATAGGTCAAAGTCGAATGAC,2.02
10,AGAACGAGGGCACGCTGAGTTCATAGCAGAGTAG,7.01
11,ATATGTAGGGTATCGGGTCATTCAGTTTGCGCAT,3.81
12,TCATATAGGTAAACGGTGAAAGTCGGTGTGGTAA,-0.132
13,TCGAGTAGGTTAGGGGCATACAGAATGGCGTCGA,0.73
14,TAGCCTAGGTCATTCAGGGGACAGTATAGAAAGC,1.66
15,TCAGACAGGTGAAGGTACCTCAGGTACGCAGTCG,0.0555
16,CCTACTAGGCCATTCAGAGGTCATTGATCATATG,3.93
17,ATATGTAGGTTACATCCGGGTCGTTCAGGCTATG,1.82
18,TCTTGTAGATCAGAAGGTTAAGAAAGCTGGCCAA,-0.118
19,TGATATAGGTAAAGGTGAAAGTCGAACGATATGA,-0.09
20,ACTAGCAGGCCAAGGGTCACTCTAGATTAGTCCG,1.03

row,Sequence,PBM binding z-score
1,GGAACGAGGCCAAAGTTGATAGCATCTGTCGACG,-0.181
2,CGAACTAGGTCATTGACAGGAGAGTGAATAGTAA,0.844
3,TAGCCTAGGTCATTCAGGGGCCTGTATAGAAAGC,1.04
4,TGTTGTAGATCAAGCAGGTTAAGAAAGCCTGAGT,-0.058
5,CCGACTGGGGCAAGGTTACCCTAACGCACAGCCA,-0.188
6,TCGAGTAGGTTACCACTGGGGCATTCAGCTTTCT,-0.613
7,TATACAGGGTCAAAGGCTAGAGTACGAATGTCGA,3.25
8,TCATATAGGTAAATGCTAGGTAAAAGTCCGATCT,0.409
9,GGTACGAGGGCAAGTTGATAGCAGAGTTTGATGG,2.1
10,TCATATAGGTAAATGCTAGGTGAAAGTGCGATCT,0.485
11,AATACAGGGTCATCGTAGACCAGAGTACGCACAG,4.03
12,TATCCAGGGTCAAAGGCCAGAGTACGAATGTCGA,3.46
13,CCTACTGGGCCATCAGATCATTGATATCAACGTT,0.0449
14,CGTCCAAGGTCAAGGTCCGTGAAAGAGACTCGAA,2.27
15,TCGAGTAGGTTACCGATGGGGCATTCAGCTTTCT,-0.757
16,TCATATAGGTAAAGGGTGAAAGTCGGTGTGGTAA,0.649
17,CAAACTTGGTCACCGGAAGGTCAAAGTCCGCATG,2.2
18,TCTATTAGTTGATTAGGGCAACTGAAACAGCGGA,0.318
19,CAAATTAGGTCAAGGTCAAAGTCGGTTTGTGCCA,4.95
